Measurements taken from PubChem BioAssay AID1159580 (chemical genetic matrix, 2015).
Among all 5,500 compounds or so, about 2,000 (36%) were called active. Inconclusive results (about 18%) are left out. Rule as the data show it: active = normalized growth mostly below about 0.91 (no sharp cut-off); inconclusive = no clear call, values can overlap the other calls; inactive = mostly above about 0.92. The list shows a part of the results.

Test: chemical genetic growth profiling, strain panel (AID 1159580);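 also: tested at 20 µM; growth read once vehicle control cultures reached saturation at 30 °C; 1 = growth at the plate median or of vehicle wells; lower values mean less growth of the strain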
Conditions: growth OD

Measured: normalized growth

O=C(O)C(O)C(O)C(=O)O (configuration not stated)
active: S. cerevisiae deletion strains, locus YPL241C, strain CIN2, stronger effect = lower value 1.07 [resistant]
inactive: S. cerevisiae deletion strains, locus YJR075W, strain HOC1, stronger effect = lower value 0.993 | S. cerevisiae deletion strains, locus YKL009W, strain mrt4, stronger effect = lower value 0.985 | S. cerevisiae deletion strains, locus YKL068W, stronger effect = lower value 0.98 | S. cerevisiae deletion strains, locus YKL085W, strain MDH1 (second series), stronger effect = lower value 0.986 | S. cerevisiae deletion strains, locus YKL085W, strain MDH1, stronger effect = lower value 0.986 | S. cerevisiae deletion strains, locus YKL160W, strain elf1, stronger effect = lower value 1.01 | S. cerevisiae deletion strains, locus YKL190W, strain CNB1, stronger effect = lower value 0.978 | S. cerevisiae deletion strains, locus YKR001C, strain vps1, stronger effect = lower value 0.983 | S. cerevisiae deletion strains, locus YKR026C, strain gcn3, stronger effect = lower value 1.01 | S. cerevisiae deletion strains, locus YKR091W, strain srl3, stronger effect = lower value 1 | S. cerevisiae deletion strains, locus YLL001W, strain dnm1, stronger effect = lower value 0.992 | S. cerevisiae deletion strains, locus YLL026W, stronger effect = lower value 0.972 | S. cerevisiae deletion strains, locus YLL041C, strain sdh2, stronger effect = lower value 0.994 | S. cerevisiae deletion strains, locus YLR027C, strain aat2, stronger effect = lower value 0.999 | S. cerevisiae deletion strains, locus YLR039C, strain RIC1, stronger effect = lower value 0.961 | S. cerevisiae deletion strains, locus YLR058C, strain SHM2, stronger effect = lower value 0.976 | S. cerevisiae deletion strains, locus YLR102C, strain apc9, stronger effect = lower value 0.988 | S. cerevisiae deletion strains, locus YLR113W, strain HOG1, stronger effect = lower value 0.938 | S. cerevisiae deletion strains, locus YLR221C, strain rsa3, stronger effect = lower value 0.986 | S. cerevisiae deletion strains, locus YLR258W, strain gsy2, stronger effect = lower value 0.998 | S. cerevisiae deletion strains, locus YLR262C, strain YPT6 (second series), stronger effect = lower value 1.01 | S. cerevisiae deletion strains, locus YLR262C, strain YPT6, stronger effect = lower value 0.934 | S. cerevisiae deletion strains, locus YLR268W, strain sec22, stronger effect = lower value 0.971 | S. cerevisiae deletion strains, locus YLR320W, strain mms22, stronger effect = lower value 1 | S. cerevisiae deletion strains, locus YLR330W, strain CHS5, stronger effect = lower value 0.991 | S. cerevisiae deletion strains, locus YLR342W, strain FKS1 (second series), stronger effect = lower value 1.03 | S. cerevisiae deletion strains, locus YLR342W, strain FKS1, stronger effect = lower value 0.997 | S. cerevisiae deletion strains, locus YLR357W, strain rsc2, stronger effect = lower value 0.966 | S. cerevisiae deletion strains, locus YLR370C, strain arc18, stronger effect = lower value 1 | S. cerevisiae deletion strains, locus YLR371W, strain rom2, stronger effect = lower value 0.997 | S. cerevisiae deletion strains, locus YLR384C, strain iki3, stronger effect = lower value 0.988 | S. cerevisiae deletion strains, locus YLR418C, strain cdc73, stronger effect = lower value 0.986 | S. cerevisiae deletion strains, locus YML016C, strain PPZ1, stronger effect = lower value 0.992 | S. cerevisiae deletion strains, locus YML032C, strain rad52, stronger effect = lower value 1 | S. cerevisiae deletion strains, locus YML120C, strain ndi1, stronger effect = lower value 0.998 | S. cerevisiae deletion strains, locus YML124C, strain tub3, stronger effect = lower value 0.997 | S. cerevisiae deletion strains, locus YMR058W, strain fet3, stronger effect = lower value 1.01 | S. cerevisiae deletion strains, locus YMR078C, strain ctf18, stronger effect = lower value 0.984 | S. cerevisiae deletion strains, locus YMR125W, strain sto1, stronger effect = lower value 0.987 | S. cerevisiae deletion strains, locus YMR129W, stronger effect = lower value 0.995 | S. cerevisiae deletion strains, locus YMR205C, strain PFK2, stronger effect = lower value 0.981 | S. cerevisiae deletion strains, locus YMR223W, strain ubp8, stronger effect = lower value 1 | S. cerevisiae deletion strains, locus YMR231W, strain pep5, stronger effect = lower value 1 | S. cerevisiae deletion strains, locus YMR263W, strain SAP30, stronger effect = lower value 0.976 | S. cerevisiae deletion strains, locus YMR307W, strain GAS1, stronger effect = lower value 0.921 | S. cerevisiae deletion strains, locus YNL067W, strain RPL9B, stronger effect = lower value 0.993 | S. cerevisiae deletion strains, locus YNL071W, strain lat1, stronger effect = lower value 0.987 | S. cerevisiae deletion strains, locus YNL128W, strain TEP1, stronger effect = lower value 0.981 | S. cerevisiae deletion strains, locus YNL153C, strain GIM3, stronger effect = lower value 0.979 | S. cerevisiae deletion strains, locus YNL183C, strain NPR1, stronger effect = lower value 0.919 | S. cerevisiae deletion strains, locus YNL209W, strain ssb2, stronger effect = lower value 1.02 | S. cerevisiae deletion strains, locus YNL233W, strain BNI4, stronger effect = lower value 0.986 | S. cerevisiae deletion strains, locus YNL248C, strain rpa49, stronger effect = lower value 0.994 | S. cerevisiae deletion strains, locus YNL250W, strain rad50, stronger effect = lower value 0.987 | S. cerevisiae deletion strains, locus YNL271C, strain bni1, stronger effect = lower value 0.992 | S. cerevisiae deletion strains, locus YNL298W, strain CLA4, stronger effect = lower value 0.988 | S. cerevisiae deletion strains, locus YNL307C, strain MCK1, stronger effect = lower value 0.991 | S. cerevisiae deletion strains, locus YNL322C, strain KRE1 (second series), stronger effect = lower value 0.985 | S. cerevisiae deletion strains, locus YNL322C, strain KRE1, stronger effect = lower value 0.99 | S. cerevisiae deletion strains, locus YNR049C, strain mso1, stronger effect = lower value 1 | S. cerevisiae deletion strains, locus YNR052C, strain pop2, stronger effect = lower value 0.991 | S. cerevisiae deletion strains, locus YOL006C, strain TOP1, stronger effect = lower value 0.97 | S. cerevisiae deletion strains, locus YOL012C, strain htz1 1.53 | S. cerevisiae deletion strains, locus YOL147C, strain pex11, stronger effect = lower value 0.987 | S. cerevisiae deletion strains, locus YOR001W, strain rrp6, stronger effect = lower value 0.991 | S. cerevisiae deletion strains, locus YOR061W, strain CKA2, stronger effect = lower value 0.959 | S. cerevisiae deletion strains, locus YOR069W, strain VPS5, stronger effect = lower value 0.997 | S. cerevisiae deletion strains, locus YOR070C, strain gyp1, stronger effect = lower value 0.984 | S. cerevisiae deletion strains, locus YOR080W, strain dia2, stronger effect = lower value 1 | S. cerevisiae deletion strains, locus YOR083W, strain WHI5, stronger effect = lower value 1.01 | S. cerevisiae deletion strains, locus YOR106W, strain vam3, stronger effect = lower value 0.994 | S. cerevisiae deletion strains, locus YOR136W, strain idh2, stronger effect = lower value 0.997 | S. cerevisiae deletion strains, locus YOR144C, strain elg1, stronger effect = lower value 0.986 | S. cerevisiae deletion strains, locus YOR184W, strain ser1, stronger effect = lower value 1.01 | S. cerevisiae deletion strains, locus YOR231W, strain MKK1, stronger effect = lower value 0.959 | S. cerevisiae deletion strains, locus YOR265W, strain rbl2, stronger effect = lower value 0.995 | S. cerevisiae deletion strains, locus YOR270C, strain vph1, stronger effect = lower value 0.979 | S. cerevisiae deletion strains, locus YOR290C, strain snf2, stronger effect = lower value 1.02 | S. cerevisiae deletion strains, locus YOR316C, strain cot1, stronger effect = lower value 0.98 | S. cerevisiae deletion strains, locus YPL051W, strain arl3, stronger effect = lower value 1.01 | S. cerevisiae deletion strains, locus YPL055C, strain LGE1, stronger effect = lower value 0.965 | S. cerevisiae deletion strains, locus YPL078C, strain atp4, stronger effect = lower value 0.999 | S. cerevisiae deletion strains, locus YPL106C, strain sse1, stronger effect = lower value 0.976 | S. cerevisiae deletion strains, locus YPL240C, strain hsp82, stronger effect = lower value 0.989 | S. cerevisiae deletion strains, locus YPL256C, strain CLN2, stronger effect = lower value 0.943 | S. cerevisiae deletion strains, locus YPR119W, strain clb2, stronger effect = lower value 0.994 | S. cerevisiae deletion strains, locus YPR141C, strain kar3, stronger effect = lower value 0.97 | S. cerevisiae deletion strains, locus YPR163C, strain tif3, stronger effect = lower value 0.991 | S. cerevisiae deletion strains, locus YPR167C, strain met16, stronger effect = lower value 0.98 | S. cerevisiae deletion strains, strain wtn01, stronger effect = lower value 0.997 | S. cerevisiae strains, strain wild type, stronger effect = lower value 0.996
